The full ranking holds about 2,300 sequences; the median of “median log2 fold change of GCK-ALFA target abundance (FLAG IP / Myc IP barcode read proportion)” is about 0.095, and the lowest 2% start at about -0.47. The list comes from a sample in which the lowest values are over-represented; it also holds similar and randomly drawn sequences.
B1: LC3A_28_1225 (protein)
chain: AAVDAEIAAARAAMAAAAAAGEEATITVKITGKTTLADVKRLMEALRAIVAEHAHLPRISIIIDLSGKVTQEQIDAAAEGGERIEKEFPNVTVILALDEN
B2: LC3A_28_983 (protein)
chain: MDPREQVEELIKKAKEAAAKGEATVFTITVTSTATEEDIELITEGLKEIAEILKDVKGSAIIVDVESGVPEEYIDKIAETMEEIEKANPNVTTIIALDED
B3: LC3A_free_8_2473 (protein)
chain: SVQELVDQITALLDELEEKVREKAKELGVDELDILELELEIGSLIADLISASDGTIEEVKEIAEEGLEEIEELAKELSEEIAEIVRETREKILALLEAAE
B4: LC3A_free_0_2120 (protein)
chain: KKTVVEVVIILDDSTSEEKAKEIHEKLKEEAEKLAKENGGELKSSLSKSDGSYIITLEITFDTEDIDLALEVERKLVEIAEKILKEANVEATIYSSVYLE
B5: LC3A_free_39_2213 (protein)
chain: SEEELEELLKKVAEESGLDYEYIKKKIEEIQKVAGLSLEQMKKIVEAILEAVKEGANAEEILERILALAKELKAAGKSPEEIAKALLEEVEDYRNLIPLD
B6: LC3A_free_39_2211 (protein)
chain: SEEELEELLKKVAEESGLDYEYIRERVEEIRRVAGLSLEQMLELVKAILEAVREGADAEEILEEVLALAKELVAAGKSPEEIAEALLEEVEDFRNLIPLD
B7: LC3A_free_0_2116 (protein)
chain: KKTVVEVLVILDESTTEEEAKKAYEELKKKAEEIAKKYGWEVKVELSKSDGSWIITVTLTSDSTDIDKALEIARELSDAAEEIAKELGLDATIYESVYLE
B8: LC3A_28_1087 (protein)
chain: SELEEQLKKALEEAKKAKEEGKEVTLEITVPDTATEEDIELVKETLKEIAEIAKELPSLSVVINLTGKNAQAKATELSAHAEELEKEVPNLTVIIALDED
B9: LC3A_3_1520 (protein)
chain: MEEIEKEIIKLLKEAGASEETIEKAKELLKLLRERGYLNAMKTLLEELKELKDAPVETIEAFVKDVLELVKTEDLSEEELSKRIKELATIAKNDAEIEEL
B10: LC3A_6_2066 (protein)
chain: KLYKITIDILLKSEKPEEALKVAKEIAEEIRKFAEEINKEYNGAVKKLEIKIEEIDGEVFLTIEIVAEEKAVNEIIDKVDEIVEENKEYVAASMISVEEL
B11: LC3A_28_724 (protein)
chain: NRLEASIAAALARARALAAAGESDVIEITIPGDATEEDIERVIEALEEIAAITADLPRTDIVINVEGGVKQEHIDRLADAAEAIEARYPNVTVIIALDEE
B12: LC3A_55_2007 (protein)
chain: MEVFIFITENAETGEILALEVEVDSDPERLLEALRAAGEELAAELFRLANGRRLDEEEMAEIKARYSPEEVRAAVEALIAVLESLPDVKVSVLIELEEEE
B13: LC3A_13_341 (protein)
chain: TVTLEVETAEELRERGFAALAAHPGETIRITVTVRDEEEAEAIAEVLAELVRAAAEAGSDLEITIRGPRDLVLYVALEVGSEAYEHIDKVTVTITEEVVE
B14: LC3A_147_449 (protein)
chain: MLYEITVDALFKNDPALAEEVAEQLKAIAEKHGGEVEVEFEEEQVSPTTTEYFLNVTITFEDKAKAQAAETEIAALLDETAAKHPDKFLGAILSFEEVEP
B15: LC3A_3_1611 (protein)
chain: MEELIERELERLREAGFSPEVLEEARKVLEALAEKGYRRAIEKLTEELLKLKDVDPELVIEALREILRIVTEEDLSEEEVIEEIEREFRVVRLESEIIEL
B16: LC3A_free_8_2519 (protein)
chain: KSKAFAQRVVAILEELEKEIVKLLKEKGASRLDILEAELLIGSIIAEVISLQDKSPEEIIKAVKEGLKELVEELEKYKEEVKKLAEEALKKIEAAKKELE
B17: LC3A_3_1395 (protein)
chain: FEEIRKETIEYLKKAGKSEEVIKAAEEALELLEKRGYLEAAKTFLEELKKMKDVSDELLLWFLNEVINYLKTNDDDEETVIKKIKEFATIVKNESEIEEL
B18: LC3A_147_483 (protein)
chain: MRIDIDALIKGEETVEEFIERLEEKKEELEEEGVEVELEIEVEEVEEGVYYLKVTVTIKAETKEKEKEAADKIIDTIEEFEEENKDKVLGVLISVEEIEE
B19: LC3A_28_1260 (protein)
chain: SELEKNIEAAIAEVKEAVAKGEEAVVTIKVPAGITEEEVEKVIETMEKIAELGKSLPSVTIIVDVEKGVKQEHIDKLVDKGEELEKKYPNLTVIFALEEE
B20: LC3A_45_1982 (protein)
chain: MWEATIDLLVPRELAEEAYAILKEAGAELVARHGDDLKVDWDALDASYEASRDEEEVYLRLNIYHPDKQVALDSAVEIVDRLEERLGRKVAAIISVKEVP
B21: LC3A_23_600 (protein)
chain: MVTVEADHVVKNDPELAEEKTKKLLEEIKKILEKNKDYIKDYKIEVEFYTDEDGNTVVRITVTVKVKDDPEKAQEIANELISAFDEILPDAVIAYDVEED
B22: LC3A_28_836 (protein)
chain: SFAEEEIKKAKKALEKAKETKEDVVVEVVIKSTMTPEEAQYIMDELEKEVSKLPKDVKVSIVFLAEEPVDPEVLQTIADGGDEIEEKYPNVTVIIALPEE
B23: LC3A_28_985 (protein)
chain: SAMEERLAAALAEAKAAAAAGEATVITIEVPSTATEEDIEKAVAALKEIGEILKGVKGSAIVVDLESGVPEEHIRKLADAGEEVEKANPDVSVIFALDED
B24: LC3A_141_362 (protein)
chain: AVKKKTYTYTATTYDEALKVAEEIGKEIKKFMEETGAEEVKVTVTITSYNEKTGEVTTETDTYTVTKENLDLFIEGLEIDLLSAFDKGADKIVVKVTIET
B25: LC3A_28_758 (protein)
chain: MDVAEIVAAAIAEAKAAAAAGEEAVIRIRVPAGATQEDIDKVIAGLEEIAEIRKDMKSTSIVIDIEAGVSQENIDKLIDAGEAIEKKYPNITVIFALDED
B26: LC3A_59_2012 (protein)
chain: REEVREWVEKIYEAYDDVEKFYELVKKAYEELKKKYSDEELLKLVKEEVERLIKEGKDPRKMKAIYESFKAVIEIKDEEKQKEEIRLIILESEIEEIDEE
B27: LC3A_3_1808 (protein)
chain: MEERLEEVIKLLKEAGHSEETIKAFLEAAEALKEKGYEEALETLLELARELVDLPSELLLEMFEDVLELVETSDDSEEEITERIREIASTYRHEAEIEEL
B28: LC3A_132_320 (protein)
chain: MEEKARRIREEILRLIEEAEENIDDLEKVEELVEEIRELARRAEEELTPEQVAEIFEEAAEKADEVSLKADEEGKEDVALLMDGLSVELAALSIRAEEKI
B29: LC3A_free_2_2172 (protein)
chain: MKYRVIIDALGKPEGIAKLVKTLVDLGIEVEVTTEDGTKMTATKETVEEVVKYLLSKKEEIYVELEAVTDKEKADKALDELEKVAEETGISYIVSIEELE

target: MAP1LC3A, Q9H492; assay: median log2 fold change of GCK-ALFA target abundance (FLAG IP / Myc IP barcode read proportion) (log2 ratio); each designed protein is fused to an ALFA-tag nanobody in HEK293 cells to bring the named protein to FLAG-tagged glucokinase (GCK); Myc marks an untargeted standard; higher = target protein stabilised (more abundant); conditions: target protein: 3xFLAG-MCP-GCK-ALFA reporter; HEK293 landing pad (RPLP)
Outline: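 Sequencing of reverse-transcribed, amplified circular RNA barcodes from anti-FLAG and anti-Myc immunoprecipitates provided the readout for an ALFA-nanobody-fused binder library recombined into HEK293 landing-pad cells. Those cells were induced with 2 μg mL^−1 doxycycline, transfected with a plasmid expressing a FLAG-tagged target and a Myc-tagged standard, and lysed after 48 h. Target abundance is the per-binder median log2 ratio of FLAG to Myc barcode read proportions. Only barcodes at a proportion of ≥10^−7 in both replicates and binders with ≥3 barcodes per replicate were kept, with a 10^−6 pseudocount added before the two replicates were pooled.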

Binder	median log2 fold change
B1	0.191
B2	-0.2
B3	-0.379
B4	-0.12
B5	0.203
B6	-0.819
B7	-0.122
B8	0.251
B9	0.547
B10	-0.173
B11	0.154
B12	0.119
B13	0.0625
B14	-0.603
B15	0.132
B16	-0.243
B17	0.436
B18	-0.904
B19	-0.13
B20	0.0214
B21	-0.566
B22	0.111
B23	-0.274
B24	-0.96
B25	0.124
B26	0.156
B27	0.0777
B28	0.104
B29	-8.53e-05
